Experimental data as given in paper PMC6602471.
Whole data set: some 1,300 sequences, median “log fluorescence intensity” near 8.9, cut for the highest 2% near 13. The full list was thinned out, with the highest values kept by preference.

Each sequence was assayed against T1, ELK1 (Homo sapiens, UniProt P19419 1-428) (assay: custom PBM; custom protein-binding microarray; buffer, salt, pH and temperature not stated; high values mean tight binding). Settings: dsDNA, one strand shown.
T1 sequence: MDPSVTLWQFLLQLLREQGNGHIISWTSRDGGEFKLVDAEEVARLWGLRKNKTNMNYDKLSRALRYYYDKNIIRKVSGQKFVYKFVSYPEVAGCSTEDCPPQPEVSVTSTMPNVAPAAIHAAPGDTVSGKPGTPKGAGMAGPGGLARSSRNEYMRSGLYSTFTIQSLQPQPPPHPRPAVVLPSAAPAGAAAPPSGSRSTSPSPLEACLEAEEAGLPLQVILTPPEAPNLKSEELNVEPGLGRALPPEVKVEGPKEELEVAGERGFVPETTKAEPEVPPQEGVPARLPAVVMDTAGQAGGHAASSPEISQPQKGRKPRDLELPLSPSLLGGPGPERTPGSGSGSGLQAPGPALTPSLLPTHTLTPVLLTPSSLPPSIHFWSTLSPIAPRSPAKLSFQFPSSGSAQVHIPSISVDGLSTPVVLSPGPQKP

| Sequence | binding signal |
| --- | --- |
| CACAATTTTAACAGTAATGTAGCACGCGTAACTCCTGTCTTGATTCGCTTGACGCTGCTG | 8.9 log fluorescence intensity |
| CGGAAGTGTCGTAAACGTCGGATATACGGTTCTTCTGTCTTGATTCGCTTGACGCTGCTG | 9.29 log fluorescence intensity |
| GATTAATTTCCGCCCTTATTCGCACGTGCCATAACAGTCTTGATTCGCTTGACGCTGCTG | 12.5 log fluorescence intensity |
| CGGAAGTGTCGTAAACGTCGGATATCCGGTGCTTCTGTCTTGATTCGCTTGACGCTGCTG | 12.5 log fluorescence intensity |
| CGGAAGTGTCGTAAACGTCTGATATCCGGTTCTTCTGTCTTGATTCGCTTGACGCTGCTG | 11.1 log fluorescence intensity |
| CGGAAGTGTCGCAAACGTCGGATATCCGGTTCTTCTGTCTTGATTCGCTTGACGCTGCTG | 12.5 log fluorescence intensity |
| TAAAGGGAAGGCGGTTGTGGTAGTTCCGGGTATTAAGTCTTGATTCGCTTGACGCTGCTG | 11.5 log fluorescence intensity |
| CACAATTTGTACAGTAATGTAGCACGCGTAACTCCTGTCTTGATTCGCTTGACGCTGCTG | 8.91 log fluorescence intensity |
| TCCGGCTACCAGCTCCACCCACTTCAGTCCTTGTAGGTCTTGATTCGCTTGACGCTGCTG | 9.06 log fluorescence intensity |
| TAAAGGGAAGACGGTTGTGGTAGTTCCGCGTATTAAGTCTTGATTCGCTTGACGCTGCTG | 9.44 log fluorescence intensity |
| CAGCAGAGGACTTCTTCCCTGAAGCAATTGATAACCGTCTTGATTCGCTTGACGCTGCTG | 8.97 log fluorescence intensity |
| GGAAAAAGGCCCAGGGCAACACCGGAAGTGGGCTTAGTCTTGATTCGCTTGACGCTGCTG | 10.9 log fluorescence intensity |
| TGTCGGGTAAGGGAATGTAGATCACGTGAATGAATAGTCTTGATTCGCTTGACGCTGCTG | 8.98 log fluorescence intensity |
| TAAAGGGAAGACGGTTGTGGTGGTTCCGGGTATTAAGTCTTGATTCGCTTGACGCTGCTG | 11.1 log fluorescence intensity |
| CCCAATTTTTACAGTAATGTAGCACGCGTAACTCCTGTCTTGATTCGCTTGACGCTGCTG | 8.98 log fluorescence intensity |
| CGGAAGTGTCGTAAACGTCGGATATCCGGTTCTTCTGTCTTGATTCGCTTGACGCTGCTG | 12.4 log fluorescence intensity |
| CTGGGACTTGACCCAACTCTGCCACGTGGGCCGTTTGTCTTGATTCGCTTGACGCTGCTG | 9.05 log fluorescence intensity |
| CGAAAGTGTCGTAAACGTCGGATATCCGGTTCTTCTGTCTTGATTCGCTTGACGCTGCTG | 12.5 log fluorescence intensity |
| CGGAAGTGTCGAAAACGTCGGATATCCGGTTCTTCTGTCTTGATTCGCTTGACGCTGCTG | 12.4 log fluorescence intensity |
| GATTCATTTCTGCCCTTATTCGCACGTGCCATAACAGTCTTGATTCGCTTGACGCTGCTG | 8.97 log fluorescence intensity |
| TCCGGCTATCAGCTCCACCCACTTCAGGCCTTGTAGGTCTTGATTCGCTTGACGCTGCTG | 9.1 log fluorescence intensity |
| TAAAGGGAAGACGGTTGTGGTAGTTCCGGGTACTAAGTCTTGATTCGCTTGACGCTGCTG | 11.3 log fluorescence intensity |
| TACTGACTTATATATGCGAATGCACATGAATAGCCCGTCTTGATTCGCTTGACGCTGCTG | 8.94 log fluorescence intensity |
| CGGAAGTGTAGTAAACGTCGGATATCCGGTTCTTCTGTCTTGATTCGCTTGACGCTGCTG | 12.1 log fluorescence intensity |
| CGTAAGTGTCGTAAACGTCGGATATCCGGTTCTTCTGTCTTGATTCGCTTGACGCTGCTG | 12.4 log fluorescence intensity |
| CAGCATAGGACTTCTTCCCTGAAGCAATTGATAACTGTCTTGATTCGCTTGACGCTGCTG | 8.96 log fluorescence intensity |

| Sequence | binding signal |
| --- | --- |
| CGGATGTGTCGTAAACGTCGGATATCCGGTTCTTCTGTCTTGATTCGCTTGACGCTGCTG | 12.2 log fluorescence intensity |
| GTGTATAGGATCCCATCCCACACACGTGTTAAAATGGTCTTGATTCGCTTGACGCTGCTG | 9.07 log fluorescence intensity |
| CGGAAGTGTCGTAAAAGTCGGATATCCGGTTCTTCTGTCTTGATTCGCTTGACGCTGCTG | 12.5 log fluorescence intensity |
| CGGAAGTGCCGTAAACGTCGGATATCCGGTTCTTCTGTCTTGATTCGCTTGACGCTGCTG | 12.5 log fluorescence intensity |
| GGAAAGAGGCCCAGGGTAACACCGGAAGTGGGCTTAGTCTTGATTCGCTTGACGCTGCTG | 10.8 log fluorescence intensity |
| GCTGCTGCGGTGCCTACCCCACCGGATGTGACCCCGGTCTTGATTCGCTTGACGCTGCTG | 10.3 log fluorescence intensity |
| TAAAGGGAAGACGGTGGTGGTAGTTCCGGGTATTAAGTCTTGATTCGCTTGACGCTGCTG | 11.1 log fluorescence intensity |
| GGAAAAAGGCCCAGGGTAACACCGGAAGTGGGCGTAGTCTTGATTCGCTTGACGCTGCTG | 10.9 log fluorescence intensity |
| CTGGGACTTGACCCAACTCTGCTACGTGGGTCGTTTGTCTTGATTCGCTTGACGCTGCTG | 8.94 log fluorescence intensity |
| CGGAAGGGTCGTAAACGTCGGATATCCGGTTCTTCTGTCTTGATTCGCTTGACGCTGCTG | 12.1 log fluorescence intensity |
| GATTAATTTCTGCCCTTATTCGCACGTGCCATACCAGTCTTGATTCGCTTGACGCTGCTG | 8.97 log fluorescence intensity |
| CGGAAGTGTCGTAAACGTCGGATATGCGGTTCTTCTGTCTTGATTCGCTTGACGCTGCTG | 9.16 log fluorescence intensity |
| CGGAAGTGTCGTAAACGTCGGATATCCGGTTCTTGTGTCTTGATTCGCTTGACGCTGCTG | 12.6 log fluorescence intensity |
| TGTCGGGTAAGGAAATGTAGATCACGTGAATGAAAAGTCTTGATTCGCTTGACGCTGCTG | 8.91 log fluorescence intensity |
| TAGAGGGAAGACGGTTGTGGTAGTTCCGGGTATTAAGTCTTGATTCGCTTGACGCTGCTG | 11.2 log fluorescence intensity |
| TAAAGGGAAGACGGTCGTGGTAGTTCCGGGTATTAAGTCTTGATTCGCTTGACGCTGCTG | 11.3 log fluorescence intensity |
| CAGCATAGTACTTCTTCCCTGAAGCAATTGATAACCGTCTTGATTCGCTTGACGCTGCTG | 8.98 log fluorescence intensity |
| TAAAGGGAAGACGCTTGTGGTAGTTCCGGGTATTAAGTCTTGATTCGCTTGACGCTGCTG | 11 log fluorescence intensity |
| CGGAAGTGTCGTAAACGTCGGATATCCGGTTCTTCAGTCTTGATTCGCTTGACGCTGCTG | 12.6 log fluorescence intensity |
| GTGTATAGGATCCCATCCAACACACGTATTAAAATGGTCTTGATTCGCTTGACGCTGCTG | 9.05 log fluorescence intensity |
| GGAAAAAGGCCCAGGGTAACACCGGAAGCGGGCTTAGTCTTGATTCGCTTGACGCTGCTG | 10.5 log fluorescence intensity |
| CTGGGACTTGACCCAACTCTGCCACGTGGGGCGTTTGTCTTGATTCGCTTGACGCTGCTG | 8.94 log fluorescence intensity |
| GCTGCTGCGGTGCATAGCCCACCGGATGTGACCCCGGTCTTGATTCGCTTGACGCTGCTG | 10.4 log fluorescence intensity |
| CTGGGACTTGACCCAACTCTGCCACGTGGGTCGTATGTCTTGATTCGCTTGACGCTGCTG | 8.98 log fluorescence intensity |
| GGAAAAAGGCCCAGGGTACCACCGGAAGTGGGCTTAGTCTTGATTCGCTTGACGCTGCTG | 11.1 log fluorescence intensity |
| CGGAAGTGTCGTAAACGACGGATATCCGGTTCTTCTGTCTTGATTCGCTTGACGCTGCTG | 12.7 log fluorescence intensity |
